A selection: hits, their analogues and other compounds. The true share with any hit is near 1.6%.
KCNQ2 enhance = potentiators of rat KCNQ2 potassium channel. B-score at 10 µM. Potassium voltage-gated channel subfamily KQT member 2 (Rattus norvegicus), O88943. AID 2239, 2010. CHO-K1 KCNQ2, FluxOR thallium flux fluorescence; stronger effect = higher value. actives 0.54% (n = 310,000);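 active means fluorescence ratio B-score at least 3 SD of library B-scores, with initial fluorescence B-score within 3 of them, cut at about 5.3 in these data; same plate scores as AID 2156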;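 further: B-score of peak minus minimum over baseline fluorescence ratio after K+ and Tl+ stimulus; positive B-score means potentiation of KCNQ2 with more thallium influx and brighter signal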
Target sequence (O88943 whole entry, looked up): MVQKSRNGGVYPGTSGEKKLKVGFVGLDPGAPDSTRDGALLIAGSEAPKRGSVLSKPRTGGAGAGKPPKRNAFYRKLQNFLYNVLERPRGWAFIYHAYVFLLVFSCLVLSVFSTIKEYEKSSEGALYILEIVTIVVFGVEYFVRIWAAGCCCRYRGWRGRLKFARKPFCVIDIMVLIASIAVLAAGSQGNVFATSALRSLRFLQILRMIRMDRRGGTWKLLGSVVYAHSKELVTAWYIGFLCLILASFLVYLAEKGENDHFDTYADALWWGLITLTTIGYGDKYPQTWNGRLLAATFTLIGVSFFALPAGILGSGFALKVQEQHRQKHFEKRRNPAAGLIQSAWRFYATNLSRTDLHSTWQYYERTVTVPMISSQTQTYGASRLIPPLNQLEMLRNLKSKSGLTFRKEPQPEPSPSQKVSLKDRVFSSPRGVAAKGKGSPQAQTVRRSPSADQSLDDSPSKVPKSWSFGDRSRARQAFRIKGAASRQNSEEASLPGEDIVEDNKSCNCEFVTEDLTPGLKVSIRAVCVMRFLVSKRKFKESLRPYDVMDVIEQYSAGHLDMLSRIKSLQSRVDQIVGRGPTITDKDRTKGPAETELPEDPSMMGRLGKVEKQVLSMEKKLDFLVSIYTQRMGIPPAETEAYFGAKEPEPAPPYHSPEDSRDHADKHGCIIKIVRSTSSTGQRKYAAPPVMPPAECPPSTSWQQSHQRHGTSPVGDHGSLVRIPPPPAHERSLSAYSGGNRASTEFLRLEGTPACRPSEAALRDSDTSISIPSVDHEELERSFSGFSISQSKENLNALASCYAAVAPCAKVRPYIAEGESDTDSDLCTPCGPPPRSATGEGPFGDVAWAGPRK
KCNQ2 block = rat KCNQ2 potassium channel inhibitors, primary screen, cell-based, CHO-K1, FluxOR thallium flux, B-score | 20 min; stronger effect = lower value | B-score at 10 µM | actives 1.1% (n = 310,000) | AID 2156, 2009;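 active means fluorescence ratio B-score at most minus 3 library SDs, with starting brightness B-score within 2 library SDs, cut at about -5.5 in these data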
Starred values were filed as active, the others as inactive; i = inactive; . = no result given.

SMILES	KCNQ2 enhance	KCNQ2 block
O=C(Nc1ccccc1)NC1CCCCCCC1	0.03	i
O=C(CN(C(=O)c1cc2c(s1)CCC2)C1CCCC1)NCc1cccs1	-7.14	-7.14*
CCn1c(=O)cc(SCC(=O)NCC2CCCO2)c2ccccc21 (centres undefined)	1.07	i
COc1ccc(/C(N)=N/OC(=O)Cc2cccs2)cc1OC	3.18	i
Cc1ccccc1-c1cc(C(=O)N2CCCC2)c2ccccc2n1	0.36	i
O=[N+]([O-])c1ccc(Cl)c(NC2=NCCCCC2)c1	.	i
COc1ccc2c(c1OC)C(=O)N(c1nc(SC)n[nH]1)C2=O	2.34	i
O=C(COc1ccc2ccccc2c1Br)N1CCCC1	2.34	i
O=C(COC(=O)c1ccccc1Nc1ccccc1)Nc1ccccc1	5.81*	i
O=S1(=O)CCN2N=C(C3CC3)SC2=N1	0.91	i
CCOC(=O)Cn1nc(-c2ccccc2)c2ccccc2c1=O	0.13	i
CCOC(=O)c1ccc(Nc2nc(-c3cccnc3)nc3ccccc23)cc1	1.14	i
Cc1ccc(S(=O)(=O)Nc2cccc(C(=O)NCc3ccccn3)c2)cc1F	1.31	i
COc1ccc(N(C(=O)c2cnccn2)C(C(=O)NC2CCCCC2)c2cc(OC)c(OC)c(OC)c2)cc1 (centres undefined)	1.48	i
N#Cc1ccc(CSc2nnc(COc3ccccc3)n2-c2ccccc2)cc1	-5.61	-5.61*
S=C(Nc1ccc(Br)cc1Cl)NN1CCOCC1	.	i
Cc1ccc(OCCCCN(C)Cc2ccccc2)c(Br)c1	.	i
COc1cccc(C(=O)NCC(c2cccs2)N2CCc3ccccc32)c1 (centres undefined)	.	i
N#CC(C(=O)NC1CCCCC1)c1nc2ccccc2nc1N1CCN(c2ccc(F)cc2)CC1 (centres undefined)	-5.77	-5.77*
COc1ccc(C2c3c(oc4ccc(Cl)cc4c3=O)C(=O)N2CCN2CCOCC2)cc1 (centres undefined)	-6.63	-6.63*
O=C(O)CCC1(c2ccccc2)NC(=O)NC1=O (centres undefined)	0.55	i
O=C(NCCCN1CCOCC1)NC12CC3CC(CC(C3)C1)C2	.	i
COc1ccc(CNCc2ccco2)cc1OCc1ccccc1	0.49	i
Cc1nc(SCC(=O)NNC(=O)c2cccs2)[nH]c(=O)c1C	1.09	i
CC(C)(C)c1ccccc1OCCOCCNCc1ccccc1	.	i
SMILES	KCNQ2 enhance	KCNQ2 block
Cc1ccc(C(=O)N2CCCC(N3CCN(c4ccccc4C)CC3)C2)c(=O)[nH]1 (centres undefined)	2.14	i
O=C(CCNS(=O)(=O)c1cccs1)NCc1ccccc1	0.18	i
Cc1cccc(OCc2nnc(SCC(=O)N3c4ccccc4CC3C)n2C)c1C (centres undefined)	-6.03	-6.03*
CC(C)CN(CC(C)C)CC(O)COc1ccc([N+](=O)[O-])cc1 (centres undefined)	.	i
COc1cc(OC)cc(-c2cc3nc4c(c(N5CCN(c6ncccn6)CC5)n3n2)CCCC4)c1	-6.2	-6.2*
Cc1[nH]n(-c2ccc(Cl)cc2)c(=O)c1/C=N/c1nnc(-c2ccccc2)s1	19.7*	i
CC(=O)Nc1ccc(NC(=O)C(C)N(C)CC(=O)Nc2ccccc2Br)cc1 (centres undefined)	1.37	i
COc1ccc(NC(=O)C(OC(=O)c2cnccn2)c2ccccc2)cc1Cl (centres undefined)	.	i
COc1ccc(Cc2noc(CN3CCNC(=O)CC3)n2)cc1OC	0.3	i
CC(C)(C)c1ccc(C(=O)O)c(C(=O)c2ccc(C(=O)O)cc2)c1	0.03	i
Clc1ccccc1CN(Cc1ccccc1)C(c1cccs1)c1nnnn1C1CCCC1 (centres undefined)	-5.84	-5.84*
COc1ccc(NC(=O)CN(C)C(=O)/C=C/c2cn(-c3ccccc3)nc2-c2ccc(C)cc2)cc1	.	i
CCc1noc(C)c1C(=O)N1CCCSC1=Nc1ccccc1C(C)C	-5.66	-5.66*
NC(=O)c1ccccc1NC(=O)Nc1ccc(F)c(Cl)c1	0.26	i
CC(C)(C)CN1CCNC(=O)C1CC(=O)NCCN1CCCc2ccccc21 (centres undefined)	.	i
Cc1nn(C(C)(C)C)c(OC(=O)C2CCCC2)c1S(=O)(=O)c1ccccc1	-5.96	-5.96*
Cc1cc(C)c2cc(CN(Cc3ccco3)C(=S)NCC3CCCO3)c(=O)[nH]c2c1 (centres undefined)	.	i
Cc1cccc(OCC(=O)Nc2cccc(-c3nnc(-c4ccccc4)o3)c2)c1C	0.59	i
O=C(CSC1=NCCS1)NC(NC(=O)CSC1=NCCS1)c1ccccc1	0.49	i
O=c1c2ccccc2nc(/C=C/c2ccccc2)n1CCCO	2.5	i
O=C(O)Cc1ccc(O)c(O)c1	.	i
Cc1ccc(C)c(S(=O)(=O)N2CCN(C(C)C(=O)Nc3ccccc3-c3ccccc3)CC2)c1 (centres undefined)	-5.83	-5.83*
Cc1nn(C)c2ncc(C(N)=O)c(Oc3ccc(Cl)cc3)c12	0.43	i
C=C(C)CNC(=S)N/N=C/C1=CCC2CC1C2(C)C (centres undefined)	1.37	i
O=C(O)c1ccc2c(c1)C(=O)N(c1nccs1)C2=O	0.02	i
SMILES	KCNQ2 enhance	KCNQ2 block
CCCN(CC1CC1)C(=O)COc1ccccc1C(=O)NCc1ccccc1	-7.74	-7.74*
O=C(CSc1nnc(-c2ccncc2)n1Cc1ccco1)OC1CCCCC1	.	i
O=C(c1cn(-c2ccccc2)nc1-c1ccccc1)n1nnc2ccccc21	.	i
COc1ccc(NC(=O)CC23CC4CC(CC(C4)C2)C3)cn1	18.3*	i
COc1ccc(CCNC(=O)c2ccc3c(c2)S(=O)(=O)N=C2CCCCCN23)cc1	.	i
CCn1c(CNc2nc3ccccc3n2C(C)C)nc2ccccc21	-8.28	-8.28*
COc1ccc(-n2nc(C(=O)NCC(=O)N3CCN(c4ccccn4)CC3)c3ccccc3c2=O)cc1	-8.21	-8.21*
COc1ccccc1C(=O)NC(=S)NNC(=O)c1sc2ccccc2c1Cl	22.6*	i
Cc1cccc(N(C)C(=O)CCS(=O)(=O)c2cc3c(cc2Cl)NC(=O)CO3)c1	.	i
O=C(NCc1ccccn1)c1ccccc1OCc1ccc(F)cc1	-6.38	-6.38*
CCCCn1c(N)c(N(CCOC)C(=O)c2cc(C)oc2C)c(=O)[nH]c1=O	.	i
CCNc1nc(NC(C)C)nc(SCCOC(=O)c2ccccc2)n1	.	i
CCOC(=O)N1CCN(C(=O)c2ccc3c(=O)n(CCC4=CCCCC4)c(=S)[nH]c3c2)CC1	0.45	i
COC(=O)C1(C)NC(c2ccccc2C)C2C(=O)N(c3ccccc3)C(=O)C21 (centres undefined)	0.15	i
Cc1cc(C)nc(SCCC(=O)Nc2ccccc2Cl)n1	0.52	i
CCn1c2ccccc2c2cc(NC(=O)C(C)Oc3ccc(OC)cc3)ccc21 (centres undefined)	-6.17	-6.17*
O=C(Cc1sc(-c2ccccc2)nc1-c1ccccc1)Nc1ccccc1	0.16	i
C/C(=N\Nc1ccc(C(=O)O)cc1)c1ccc2c(c1)Nc1ccccc1S2	5.35*	i
C(=N\N(c1ccccc1)c1ccccc1)/c1ccccn1	-6.21	-6.21*
Cc1ccc(Sc2nc(C)c([N+](=O)[O-])c(C)c2C#N)cc1	.	i
Cc1ccc(SCCNC(=S)Nc2ccc(C)cc2C)cc1	7.03*	i
O=C1N(Cc2cccc(Cl)c2)C[C@@H]2C[C@@H](c3ccc4nonc4c3)N3CCC[C@@]123	.	i

High-throughput results as filed in PubChem BioAssay.
